A word on the IC50: it is the midpoint of a concentration-inhibition curve.

The source made the active and inactive calls.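 The calls were made as follows: active = IC50 at or below 10 µM; inconclusive = IC50 above 10 µM but below 20 µM; inactive = IC50 of 20 µM or more.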

Chain of Neuropeptide S receptor (Homo sapiens) (Q6W5P4 whole entry, looked up): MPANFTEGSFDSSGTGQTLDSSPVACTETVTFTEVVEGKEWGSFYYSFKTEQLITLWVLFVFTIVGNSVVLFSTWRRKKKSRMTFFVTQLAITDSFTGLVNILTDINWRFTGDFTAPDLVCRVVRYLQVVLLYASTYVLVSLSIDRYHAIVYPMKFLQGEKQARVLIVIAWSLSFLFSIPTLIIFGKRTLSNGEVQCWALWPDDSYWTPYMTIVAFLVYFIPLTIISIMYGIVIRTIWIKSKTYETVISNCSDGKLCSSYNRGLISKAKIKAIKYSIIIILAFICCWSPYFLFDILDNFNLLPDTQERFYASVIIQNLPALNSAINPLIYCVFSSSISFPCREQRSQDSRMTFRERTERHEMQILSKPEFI

The target in this experiment is Neuropeptide S receptor (Homo sapiens) (UniProt Q6W5P4). Description: Robust Characterization of cAMP Signal Transduction for Antagonists of the Neuropeptide S Receptor: SAR. The settings on record: CHO-NPSR cells, NPS-stimulated cAMP, TR-FRET. The text has this:
Neuropeptide S receptor (NPSR), previously known as GPR154, is a recently de-orphanized G protein coupled receptor. Its endogenous ligand is the 20 amino acids peptide Neuropeptide S (NPS). […] NPS and its receptor are found in various tissues. Specifically they are highly expressed in brain areas that have been implicated in modulation of arousal, stress and anxiety. Central administration of NPS in mice produces an unusual profile of activity by inducing wakefulness and arousal, while at the same time suppressing anxiety. Therefore, NPSR may represent a novel drug target for the treatment of sleep and anxiety disorders. To identify NPSR antagonists, we developed a cell-based cAMP assay. NPS can stimulate the production of cAMP in Chinese hamster ovary cells stably expressing NPS receptor. This change in intracellular cAMP level can be detected by a homogeneous LANCE cAMP assay based on the TR-FRET (time resolved fluorescence resonance energy transfer) between a europium-labeled cAMP tracer complex and a cAMP-specific antibody labeled with Alexa Fluor 647. The europium-labeled cAMP tracer complex is formed by the tight interaction between Biotin-cAMP (b-cAMP) and streptavidin labeled with Europium-W8044 chelate (Eu-SA). Light pulse at 320 nm excites the europium of the cAMP tracer and the energy emitted is transferred to the Alexa molecule bound to the cAMP antibody, generating a TR-FRET signal at 665 nm. Residual energy from the europium will produce a light at 620 nm. The native unlabeled cAMP from cell lysates competes with the europium-cAMP tracer for antibody binding and reversely reduces the emission signal of Alexa by interrupting FRET between the two labeled molecules. Both emission signals from the FRET donor (620 nm) and the acceptor (665 nm) can be detected by a plate reader in the TRF mode. Expression of result in fluorescence ratio (665 nm/620 nm) helps to normalize differences due to cell density and reagent dispensing. This assay was successfully optimized to a 1536-well plate format. Select compounds from the primary screen (AID 1461) were chosen for confirmation based on potency, efficacy, SAR, and activity across other assays in PubChem and at NCGC. Other compounds are analogs of active compounds from the primary screen. […]
A Chinese hamster ovary (CHO) cell line stably expressing the NPS receptor (CHO-NPSR) was obtained from Dr. Heilig lab at NIAAA and maintained in F-12 Kaighn's media (Invitrogen, Carlsbad, CA, 21127) supplemented with 10 % FBS, 100 units/ml penicillin, 100 ug/ml streptomycin and 250 ug/ml geneticin at 37C, 5% CO2 in a humidified atmosphere. […] IC50 values were determined from concentration-response data modeled with the standard Hill equation. […]
On the technique in general: Time-resolved FRET reads energy transfer from a long-lived donor to a nearby acceptor.
On to `Cc1c(P(=S)(c2ccccc2)c2ccccc2)[n+]2ccccc2n1C/C=C/c1ccccc1`, for which the IC50 was 22.1 nM (active).
In the case of `COc1ccc(C2c3c(ncn(CCN4CCOCC4)c3=N)Oc3ccc4ccccc4c32)cc1OC` (centres undefined) it was 296 nM (active); in that of `O=C1OC(c2ccccc2)(c2ccccc2)N2CCN(C(=O)NCc3ccc(F)cc3)CC12` (centres undefined), 208 nM (active); in that of `CCC(C)(CCN1CCOCC1)N(Cc1cc2ccccc2n(C)c1=O)C(=O)C1CCCCC1` (centres undefined), 17.6 nM (active).

These data come from PubChem BioAssay AID624054 (National Center for Advancing Translational Sciences (NCATS), 2012).
